# Records with an inconclusive call do not appear. Values without a mark were called inactive. Calls of active or inactive are those of the source. Calls come from the whole dose curve. Peptide text beside a SMILES is read from it.
# Experiment: S16 Schwann cell PMP22 intronic element beta-lactamase assay (AID 624044); note: nearly all actives have a fitted effect of over 15% in size;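 for ratio activity, negative = inhibition: 0% = DMSO and -100% = potassium clavulanate positive control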
# Settings: S16 rat Schwann cells, PMP22 element beta-lactamase FRET, 24 h; series mostly up to 38.3 µM; ratio activity, negative = inhibition: at the top concentration
# How it was run: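 Rat S16 Schwann cells with beta-Lac driven by a PMP22 intronic element, compound-treated 24 h at 37 °C. LiveBLAzer FRET B/G read: 460 nm normalized to potassium clavulanate vs DMSO; 535 nm FRET as viability; concentration-effect curves classified.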
# Potency is the fitted concentration of half-maximal effect.
Compound,"ratio activity, negative = inhibition",Potency
Cc1cc(C(=O)NNCc2ccccc2)no1,1.77% [at 17.1 µM],–
CC(C)(C)C(=O)OCOC(=O)[C@@H]1N2C(=O)[C@@H](N=CN3CCCCCC3)[C@H]2SC1(C)C,8.58% [at 17.1 µM],–
CCCCC(=O)O[C@]1(C(=O)CO)[C@H](C)C[C@H]2[C@@H]3CCC4=CC(=O)C=C[C@]4(C)[C@@]3(F)[C@@H](O)C[C@@]21C,1.84%,–
Cc1c(C)c2c(c(C)c1O)CC[C@@](C)(CCC[C@H](C)CCC[C@H](C)CCCC(C)C)O2,-6.63%,–
NC(=O)c1ncn(C2OC(CO)C(O)C2O)n1 (configuration not stated),-20%,–
O=C(O)c1cc(O)c2c(c1)[O][Bi][O]2,1.89%,–
CC(=O)Oc1c(C)cc(OCC(O)CNC(C)C)c(C)c1C (configuration not stated),-6.96%,–
CC[N+](C)(C)Cc1ccccc1Br,0.991% [at 17.1 µM],–
O=S(=O)(O)c1cc(O)c2c(N=Nc3ccc(Nc4ccccc4)c4c(S(=O)(=O)O)cccc34)cc(S(=O)(=O)O)cc2c1,0.127%,–
CC[C@@]1(O)C(=O)OCc2c1cc1n(c2=O)Cc2cc3c([N+](=O)[O-])cccc3nc2-1,–,1.41 µM (active)
IC(I)I,3.66%,–
CC1=CCC(C(C)(C)O)CC1 (configuration not stated),2.74%,–
O=CCCCC=O,1.89%,–
O=S(=O)(O)O,-1.65%,–
Cc1ccccc1OCC(O)CNCCOc1ccc(C(N)=O)cc1 (configuration not stated),-2.28%,–
CC(C)N=c1cc2n(-c3ccc(Cl)cc3)c3ccccc3nc-2cc1Nc1ccc(Cl)cc1,3.01% [at 17.1 µM],–
CCCCCCCCCCCCCCCC(=O)OCC(COC(=O)CCCCCCCCCCCCCCC)OC(=O)CCCCCCCCCCCCCCC,-5.96%,–
CC(=O)N[C@@H](CC(=O)O)C(=O)N[C@@H](CCC(=O)O)C(=O)O (Ac-Asp-Glu-OH),-1.57%,–
CCOC(C)=O,0.295%,–
CC(=O)Oc1cc(C)c(OC(C)=O)c2ccccc12,-9.91%,–
CCC(=O)NCCC1CCc2ccc3c(c21)CCO3 (configuration not stated),-4.66%,–
CCOc1ccc2c(c1)C(C)=CC(C)(C)N2,-0.479%,–
CC1(C)C(C=C(Cl)Cl)C1C(=O)OCc1cccc(Oc2ccccc2)c1 (configuration not stated),-7.76%,–
CC1(C)S[C@@H]2[C@H](NC(=O)[C@@H](NC(=O)N3CCNC3=O)c3ccccc3)C(=O)N2[C@H]1C(=O)O,-3.07% [at 17.1 µM],–
COC(F)(F)C(Cl)Cl,0.38%,–
O=C(COc1ccc(Cl)cc1)OCCNC12CC3CC(CC(C3)C1)C2,-0.334%,–
CC(O)CO (configuration not stated),1.44%,–

# — PubChem BioAssay (NCATS)
